Some test systems named below: NCI-H23 lung; NCI-H226 lung; NCI-H322M lung; HOP-62 NSCLC; NCI-H460 lung; HOP-92 NSCLC; NCI-H522 lung; A549/ATCC NSCLC; 786-0 renal; COLO 205 colon; DU-145 prostate; K-562 leukemia; MALME-3M melanoma; MDA-MB-231 breast; RXF 393 renal; SF-268 CNS; SF-295 CNS; SF-539 CNS; UACC-257 melanoma; M14 melanoma.
What all share (assay): NCI-60 one-dose screen, 48 h (100 = growth as untreated, 0 = no growth, -100 = all killed)
Common to all, as to conditions: 10 µM unless noted

Compounds without any hit were thinned out: in the full panel of roughly 83,000, 20% have a hit.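 Step 1: grow cells in 96-well plates. Step 2: add test compound at a single concentration. Step 3: incubate 48 h. Step 4: record percent growth.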 Values without a mark were called inactive. Calls of active or inactive are those of the source. How the source made its calls: active means growth percent below 10; inactive means the rest.

In the case of `CC(=O)c1ccc(NC(=O)CSc2nnc(-c3cc(-c4ccc(Cl)cc4)nc4ccccc34)o2)cc1`, the growth in the assay on NCI-H23 lung was 61%; in the assay with NCI-H226 lung, 96.4%; with NCI-H322M lung it was 97.8%; in the assay with HOP-62 NSCLC it was 80.6%; in the assay on NCI-H460 lung it was 46%; with HOP-92 NSCLC, 94.2%. Besides, the growth is 60.9% in the assay on NCI-H522 lung; 76.7% with A549/ATCC NSCLC; 63.5% with 786-0 renal; 96.6% in the assay with COLO 205 colon; 90% in the assay on DU-145 prostate; 63% in the assay on K-562 leukemia. Also, the growth in the assay with MALME-3M melanoma was 70.8%; in the assay with MDA-MB-231 breast it was 53.7%; in the assay on RXF 393 renal, 87.2%; in the assay on SF-268 CNS, 82.4%; in the assay on SF-295 CNS, 88.3%; with SF-539 CNS, 74.2%. The growth was 97.5% with UACC-257 melanoma and 77.6% in the assay on M14 melanoma.
With `NC[C@@H]1CCN(c2cc3c(cc2F)c(=O)n(N)c(=O)n3Cc2ccc(-c3ccccc3)cc2)C1`, the growth in the assay with NCI-H23 lung was 87.2%; in the assay on NCI-H226 lung it was 91.1%; with NCI-H322M lung, 96.8%; in the assay with HOP-62 NSCLC, 77.4%; in the assay with NCI-H460 lung, 99.7%; in the assay on HOP-92 NSCLC, 73.6%. Also, the growth with NCI-H522 lung is 68.8%; in the assay on A549/ATCC NSCLC, 89.6%; in the assay with 786-0 renal it was 66.2%; with COLO 205 colon it was 88.6%; with DU-145 prostate it was 102%; in the assay on K-562 leukemia it was -44% (active). In addition, the growth in the assay with MALME-3M melanoma is 121%; in the assay on MDA-MB-231 breast it was 89.7%; with RXF 393 renal, 74.7%; with SF-268 CNS, 83.1%; in the assay with SF-295 CNS, 96.5%; with SF-539 CNS, 90%. Further, the growth in the assay on UACC-257 melanoma is 112%; with M14 melanoma, 68.8%.
With `CCCCC(=O)Nc1c(C(=O)Nc2ccccc2)sc2nc3c(cc12)C(OC(=O)CCCC)CCC3` (stereo not given), the growth in the assay with NCI-H23 lung is 95.6%; in the assay with NCI-H226 lung, 92.6%; with NCI-H322M lung it was 113%; in the assay on HOP-62 NSCLC it was 101%; with NCI-H460 lung, 85.9%; with HOP-92 NSCLC, 84.4%. The growth in the assay with NCI-H522 lung is 77%; in the assay on A549/ATCC NSCLC, 105%; with 786-0 renal it was 84.1%; in the assay on COLO 205 colon, 90.3%; in the assay with DU-145 prostate, 87.9%; in the assay on K-562 leukemia, 85.3%. The growth is 105% with MALME-3M melanoma; 87.9% with MDA-MB-231 breast; 95.2% in the assay with RXF 393 renal; 85.7% in the assay on SF-268 CNS; 101% in the assay with SF-295 CNS; 94.7% in the assay with SF-539 CNS. Further, the growth was 110% in the assay on UACC-257 melanoma and 97.5% with M14 melanoma.
Regarding `COC(=O)c1cncc(C(=O)Nc2ccc(-n3cnc4ccccc43)cc2)c1`, the growth with NCI-H23 lung is 102%; with NCI-H226 lung it was 89.6%; with NCI-H322M lung, 95.6%; in the assay with HOP-62 NSCLC it was 94.8%; in the assay with NCI-H460 lung it was 96.9%; in the assay on HOP-92 NSCLC, 86.7%. Moreover, the growth was 84% in the assay on NCI-H522 lung; 94.4% with A549/ATCC NSCLC; 105% in the assay with 786-0 renal; 106% in the assay on COLO 205 colon; 105% in the assay with DU-145 prostate; 94.5% with K-562 leukemia. Also, the growth is 124% with MALME-3M melanoma; 94% in the assay with MDA-MB-231 breast; 100% in the assay with RXF 393 renal; 91.9% in the assay on SF-268 CNS; 100% in the assay on SF-295 CNS; 95.9% with SF-539 CNS. The growth with UACC-257 melanoma was 104%; with M14 melanoma, 102%.
For `COc1cc(C(=O)Nc2cc(OC)c3ccn(C)c3c2)cc2c1C[C@]1(C)CC[C@@H](O)C(C)(C)[C@H]1O2`, the growth in the assay on NCI-H23 lung was 30.3%; in the assay on NCI-H226 lung, 76.7%; in the assay on NCI-H322M lung, 57.3%; with HOP-62 NSCLC it was 11.7%; in the assay on NCI-H460 lung it was 14%; with HOP-92 NSCLC, 8.71% (active). Besides, the growth was -3.97% (active) with NCI-H522 lung; 24.1% in the assay with A549/ATCC NSCLC; 0.587% (active) in the assay with 786-0 renal; 3.69% (active) in the assay with COLO 205 colon; 32.1% in the assay on DU-145 prostate; 9.98% (active) with K-562 leukemia. For the same compound, the growth in the assay on MALME-3M melanoma was 31%; in the assay on MDA-MB-231 breast it was 30.6%; in the assay on RXF 393 renal, -32.8% (active); in the assay with SF-268 CNS, 27.3%; in the assay on SF-295 CNS, -44.2% (active); with SF-539 CNS it was -26.1% (active). Besides, the growth was 32.5% in the assay on UACC-257 melanoma and -32.7% (active) in the assay with M14 melanoma.
For the compound `Cc1cnc(SCc2ccc(Cl)cc2)[nH]c1=S`, the growth in the assay with NCI-H23 lung is 94.8%; in the assay on NCI-H226 lung, 111%; with NCI-H322M lung, 89.5%; in the assay with HOP-62 NSCLC, 94.2%; in the assay with NCI-H460 lung it was 113%; in the assay with HOP-92 NSCLC it was 105%. Moreover, the growth was 78.7% with NCI-H522 lung; 94.4% in the assay with A549/ATCC NSCLC; 92.8% with 786-0 renal; 121% in the assay with COLO 205 colon; 100% in the assay with DU-145 prostate; 92.9% in the assay with K-562 leukemia. Besides, the growth in the assay on MALME-3M melanoma was 95.8%; with MDA-MB-231 breast, 101%; in the assay with RXF 393 renal it was 132%; in the assay with SF-268 CNS it was 95.3%; in the assay on SF-295 CNS, 95.5%; with SF-539 CNS it was 101%. The growth in the assay on UACC-257 melanoma and with M14 melanoma was 102% throughout.
As to `NS(=O)(=O)c1ccc(-n2nc(-c3ccccc3)ccc2=O)cc1`, the growth is 101% in the assay with NCI-H23 lung; 100% with NCI-H226 lung; 115% in the assay on NCI-H322M lung; 102% in the assay with HOP-62 NSCLC; 104% in the assay on NCI-H460 lung; 97.1% in the assay with HOP-92 NSCLC. In addition, the growth in the assay with NCI-H522 lung is 89.9%; in the assay with A549/ATCC NSCLC, 112%; in the assay with 786-0 renal, 93.8%; in the assay on COLO 205 colon it was 125%; with DU-145 prostate, 109%; in the assay with K-562 leukemia, 89.3%. Further, the growth was 82.5% in the assay with MALME-3M melanoma; 108% in the assay with MDA-MB-231 breast; 125% in the assay on RXF 393 renal; 106% with SF-268 CNS; 260% with SF-295 CNS; 95.3% in the assay with SF-539 CNS. Besides, the growth is 111% in the assay with UACC-257 melanoma and 118% in the assay on M14 melanoma.
